# Measurements published in PubChem BioAssay AID652018 (The Scripps Research Institute Molecular Screening Center, 2013).
# Active and inactive are the calls of the source.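 Rule for the calls: active = at least 50% inhibition of LYPLA1 or LYPLA2 at 300 nM, with no off-target enzyme hit at any dose; inactive = under 50% inhibition on both enzymes, or any off-target hit.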
# Test system: Anti-Targets
# Assay: LYPLA1 inhibitor selectivity over serine hydrolases, late-stage follow-up, selectivity assay for LYPLA1 inhibitor project, cell lysate, competitive ABPP, HEK293T proteome, set 2 (AID 652018)
# Details: competitive ABPP FP-PEG-Rh gel; anti-targets hit, at 10 µM
SMILES,anti-target count,outcome
COc1ccc(N2CCN(C(=O)n3ncc(-c4ccccc4)n3)CC2)cc1,0,inactive
O=C(CN1CCN(C(=O)n2cc(C(O)(c3ccccc3)c3ccccc3)nn2)CC1)Nc1cc(C(F)(F)F)ccc1Cl,0,inactive
O=C(CN1CCN(C(=O)n2cc(-c3ccc(OC(F)(F)F)cc3)nn2)CC1)Nc1cc(C(F)(F)F)ccc1Cl,0,inactive
O=C(CN1CCN(C(=O)n2nccn2)CC1)Nc1cc(C(F)(F)F)ccc1Cl,0,inactive
O=C(CN1CCN(C(=O)n2nc(Br)nc2Br)CC1)Nc1cc(C(F)(F)F)ccc1Cl,0,inactive
O=C(CN1CCN(C(=O)n2ncc(C(O)(c3ccccc3)c3ccccc3)n2)CC1)Nc1cc(C(F)(F)F)ccc1Cl,1,active
O=C(CN1CCN(C(=O)n2cncn2)CC1)Nc1cc(C(F)(F)F)ccc1Cl,0,inactive
COc1ccc(N2CCN(C(=O)n3ncc(C(O)(c4ccccc4)c4ccccc4)n3)CC2)cc1,1,active
COc1ccc(N2CCN(C(=O)n3nc(Br)nc3Br)CC2)cc1,0,inactive
O=C(CN1CCN(C(=O)n2ncc(-c3ccc(-c4ccccc4)cc3)n2)CC1)Nc1cc(C(F)(F)F)ccc1Cl,0,inactive
